# Test results: the OligoGym collection
# Target: FANCF
# Test: pooled miR-30 sensor sort-seq; sequence = guide strand
# Conditions: shRNA
# Further: reference of the scale not given here.
row,Sequence,sensor-assay potency score (higher = more potent)
1,TTGGGACTCAGTTCCAACCCAA,-0.182
2,TTAGAACTTTATCTTTCAGAGG,-1.12
3,ATAGCCATTGAAGCGCAGCATG,-1.41
4,AAACCTATTGTGCAACTCCTCC,-0.726
5,TTATCTTTCAGAGGTGGAGGGG,-0.733

# Target: FANCG
# Test: as above
# Conditions: shRNA
row,Sequence,sensor-assay potency score (higher = more potent)
1,ATAGAGTCAAGGCATCTTGGGC,-0.699
2,ATAGCTTTCTAGGTACAGGGGG,0.363
3,TTTTCTGGCATCTTCCCACAGC,-0.807
4,TACACCTGGACCAACACAGGCC,0.254
5,TAGGCTCCGCTGGATATCCTGG,-1.03
